Seven sequences from paper PMC7862700, “An all-to-all approach to the identification of sequence-specific readers for epigenetic DNA modifications on cytosine” can be followed below.

Common to all, as to assay: DAPPL (digital affinity profiling via proximity ligation, sequencing); 10 mM Tris-HCl pH 7.5, 50 mM NaCl, 1 mM DTT, 4% glycerol, room temperature, 30 min; GST-TFs on glutathione beads, 16-mer random dsDNA library, 0.1% formaldehyde crosslink after washing; high values mean tight binding
The target in one assay is T1, FEV (Homo sapiens, UniProt Q99581 1-238).
T1 sequence: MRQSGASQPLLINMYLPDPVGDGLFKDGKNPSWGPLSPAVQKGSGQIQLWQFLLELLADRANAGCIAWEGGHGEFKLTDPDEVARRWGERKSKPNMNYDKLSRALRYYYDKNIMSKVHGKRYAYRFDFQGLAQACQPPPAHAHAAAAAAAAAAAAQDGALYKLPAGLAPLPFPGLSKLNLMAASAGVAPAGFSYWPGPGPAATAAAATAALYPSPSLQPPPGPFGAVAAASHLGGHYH
To be noted: protein: recombinant; tags: N-terminal GST; dsDNA, one strand shown. The method, boiled down:
(§1)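 After expression in yeast as GST fusions, human transcription factors were bound to glutathione beads, DNA-barcoded and mixed with a tag-only sample. The pools were incubated with 200 nmole of a 16-mer random double-stranded DNA library in Tris/NaCl/DTT/glycerol buffer (30 min, room temperature), washed and crosslinked with 0.1% formaldehyde. Proximity ligation with BsaI/T4 ligase ran for 1 h at 37 °C, before PCR amplification and sequencing on an Illumina NextSeq500. Binding signal is a hexamer's read frequency for a factor divided by its frequency for the tag-only sample.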

The next assay addresses ETV5 (Homo sapiens, UniProt P41161 1-510). To be noted: protein: recombinant; tags: N-terminal GST; dsDNA, one strand shown. The procedure, abridged: as §1
The target of another assay is HSF1 (Homo sapiens, UniProt Q00613 1-529). To be noted: protein: recombinant; tags: N-terminal GST; chain copies: 3; dsDNA, one strand shown. The procedure, abridged: as §1
HSF1, sequence (Q00613 whole entry): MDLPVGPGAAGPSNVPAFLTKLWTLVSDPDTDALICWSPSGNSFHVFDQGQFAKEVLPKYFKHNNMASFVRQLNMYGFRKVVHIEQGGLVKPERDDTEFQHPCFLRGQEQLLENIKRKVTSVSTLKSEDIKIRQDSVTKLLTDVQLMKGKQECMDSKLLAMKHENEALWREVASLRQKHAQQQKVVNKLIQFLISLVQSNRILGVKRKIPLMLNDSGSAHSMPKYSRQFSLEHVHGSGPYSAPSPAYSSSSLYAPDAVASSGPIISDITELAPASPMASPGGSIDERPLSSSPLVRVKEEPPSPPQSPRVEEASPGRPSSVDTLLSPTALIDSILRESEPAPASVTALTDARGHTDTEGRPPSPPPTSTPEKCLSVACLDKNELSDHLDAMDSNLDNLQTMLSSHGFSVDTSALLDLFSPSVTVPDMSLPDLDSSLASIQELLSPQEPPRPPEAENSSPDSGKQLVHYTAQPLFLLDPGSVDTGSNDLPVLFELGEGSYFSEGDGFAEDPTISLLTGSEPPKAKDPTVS
The next assay concerns the target T2, SPIC (Homo sapiens, UniProt Q8N5J4 1-248).
T2 sequence: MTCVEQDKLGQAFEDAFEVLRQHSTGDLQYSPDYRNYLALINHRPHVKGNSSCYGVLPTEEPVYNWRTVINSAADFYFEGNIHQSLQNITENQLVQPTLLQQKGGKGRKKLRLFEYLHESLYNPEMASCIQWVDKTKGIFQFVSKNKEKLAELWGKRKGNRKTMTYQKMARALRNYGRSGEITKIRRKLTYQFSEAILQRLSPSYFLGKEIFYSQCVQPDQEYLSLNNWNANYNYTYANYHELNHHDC
The following applies: protein: recombinant; tags: N-terminal GST; dsDNA, one strand shown. The procedure, abridged: as §1

The target in another assay is ELF4 (Homo sapiens, UniProt Q99607 1-663). To be noted: protein: recombinant; tags: N-terminal GST; dsDNA, one strand shown. The method, boiled down: as §1
ELF4, sequence (Q99607 whole entry): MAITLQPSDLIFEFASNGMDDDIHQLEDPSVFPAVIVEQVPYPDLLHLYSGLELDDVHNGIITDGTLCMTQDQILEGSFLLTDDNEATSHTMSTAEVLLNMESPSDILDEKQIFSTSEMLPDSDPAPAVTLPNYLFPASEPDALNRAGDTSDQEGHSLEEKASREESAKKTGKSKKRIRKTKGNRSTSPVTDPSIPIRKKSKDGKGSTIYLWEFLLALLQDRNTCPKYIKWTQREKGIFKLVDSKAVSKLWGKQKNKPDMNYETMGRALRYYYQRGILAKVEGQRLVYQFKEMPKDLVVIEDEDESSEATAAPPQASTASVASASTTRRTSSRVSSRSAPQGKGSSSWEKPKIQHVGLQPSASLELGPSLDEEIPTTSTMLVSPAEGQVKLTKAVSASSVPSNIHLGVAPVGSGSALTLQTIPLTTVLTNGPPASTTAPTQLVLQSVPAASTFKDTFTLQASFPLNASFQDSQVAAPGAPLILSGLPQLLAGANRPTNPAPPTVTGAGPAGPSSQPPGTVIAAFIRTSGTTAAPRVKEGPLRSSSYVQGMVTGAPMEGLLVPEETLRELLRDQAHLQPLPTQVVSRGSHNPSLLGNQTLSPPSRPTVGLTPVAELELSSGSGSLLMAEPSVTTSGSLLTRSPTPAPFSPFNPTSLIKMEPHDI
The next assay deals with T3, ELK4 (Homo sapiens, UniProt P28324-2 1-405).
T3 sequence: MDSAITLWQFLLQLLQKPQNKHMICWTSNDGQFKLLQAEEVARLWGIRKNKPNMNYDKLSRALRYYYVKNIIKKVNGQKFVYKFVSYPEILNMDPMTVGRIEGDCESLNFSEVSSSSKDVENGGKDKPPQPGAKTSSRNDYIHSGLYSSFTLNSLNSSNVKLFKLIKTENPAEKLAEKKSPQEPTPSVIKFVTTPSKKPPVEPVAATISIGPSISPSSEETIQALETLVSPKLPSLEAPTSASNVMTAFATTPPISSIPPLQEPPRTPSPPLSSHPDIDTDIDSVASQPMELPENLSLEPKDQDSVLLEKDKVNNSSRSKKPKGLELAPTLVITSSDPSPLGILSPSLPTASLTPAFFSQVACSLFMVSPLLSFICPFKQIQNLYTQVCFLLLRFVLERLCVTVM
To be noted: protein: recombinant; tags: N-terminal GST; dsDNA, one strand shown. The method, boiled down: as §1

Another assay has as its target T4, ETV2 (Homo sapiens, UniProt O00321 1-342).
T4 sequence: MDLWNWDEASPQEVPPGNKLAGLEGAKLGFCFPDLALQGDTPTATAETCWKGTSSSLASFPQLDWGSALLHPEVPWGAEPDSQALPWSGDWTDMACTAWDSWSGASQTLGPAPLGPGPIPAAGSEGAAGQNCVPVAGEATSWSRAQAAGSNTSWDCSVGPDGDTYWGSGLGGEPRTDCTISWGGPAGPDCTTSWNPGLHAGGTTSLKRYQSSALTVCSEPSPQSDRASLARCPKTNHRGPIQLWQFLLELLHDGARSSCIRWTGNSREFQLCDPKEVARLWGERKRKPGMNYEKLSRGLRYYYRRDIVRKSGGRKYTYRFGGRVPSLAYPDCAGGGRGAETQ
The following applies: protein: recombinant; tags: N-terminal GST; dsDNA, one strand shown. The procedure, abridged:
as §1

In the next assay the target is T5, ELF3 (Homo sapiens, UniProt P78545 1-371).
T5 sequence: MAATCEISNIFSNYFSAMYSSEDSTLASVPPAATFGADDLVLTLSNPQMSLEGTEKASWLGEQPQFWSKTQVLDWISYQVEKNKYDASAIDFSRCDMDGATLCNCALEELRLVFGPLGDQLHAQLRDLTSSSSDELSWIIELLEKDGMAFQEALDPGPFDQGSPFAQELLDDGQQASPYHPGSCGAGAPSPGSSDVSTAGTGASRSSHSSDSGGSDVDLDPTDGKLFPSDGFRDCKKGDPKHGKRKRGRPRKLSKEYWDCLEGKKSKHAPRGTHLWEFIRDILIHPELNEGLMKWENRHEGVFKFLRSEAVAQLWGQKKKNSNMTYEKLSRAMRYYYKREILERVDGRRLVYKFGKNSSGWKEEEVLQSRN
The following applies: protein: recombinant; tags: N-terminal GST; dsDNA, one strand shown. The method, boiled down: as §1

A further assay has as its target CRX (Homo sapiens, UniProt O43186 1-299). To be noted: protein: recombinant; tags: N-terminal GST; dsDNA, one strand shown. The procedure, abridged:
as §1

A further assay has as its target ETV1 (Homo sapiens, UniProt P50549 1-477). The following applies: protein: recombinant; tags: N-terminal GST; dsDNA, one strand shown. The procedure, abridged: as §1

ETV5, sequence (P41161 whole entry): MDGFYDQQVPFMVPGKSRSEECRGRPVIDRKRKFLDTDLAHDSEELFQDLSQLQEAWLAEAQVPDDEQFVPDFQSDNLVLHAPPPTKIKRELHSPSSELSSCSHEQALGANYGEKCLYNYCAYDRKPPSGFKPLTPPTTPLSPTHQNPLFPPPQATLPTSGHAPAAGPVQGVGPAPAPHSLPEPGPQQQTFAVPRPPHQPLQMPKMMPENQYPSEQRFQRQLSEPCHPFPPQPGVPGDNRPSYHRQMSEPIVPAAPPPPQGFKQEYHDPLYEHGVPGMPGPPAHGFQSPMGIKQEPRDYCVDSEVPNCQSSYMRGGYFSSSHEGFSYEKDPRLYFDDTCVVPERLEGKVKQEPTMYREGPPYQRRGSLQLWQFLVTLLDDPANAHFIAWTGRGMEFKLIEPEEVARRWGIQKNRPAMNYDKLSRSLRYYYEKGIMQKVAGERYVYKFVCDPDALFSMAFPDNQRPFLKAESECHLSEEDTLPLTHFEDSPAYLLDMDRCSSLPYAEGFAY
CRX, sequence (O43186 whole entry): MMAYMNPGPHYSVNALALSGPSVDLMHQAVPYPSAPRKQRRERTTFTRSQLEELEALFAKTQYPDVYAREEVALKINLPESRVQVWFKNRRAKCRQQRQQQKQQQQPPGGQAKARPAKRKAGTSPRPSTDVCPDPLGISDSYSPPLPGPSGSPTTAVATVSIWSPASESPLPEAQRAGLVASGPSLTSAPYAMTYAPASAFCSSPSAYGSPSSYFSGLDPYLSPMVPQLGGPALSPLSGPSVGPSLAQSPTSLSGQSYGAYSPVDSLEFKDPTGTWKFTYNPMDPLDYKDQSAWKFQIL
ETV1, sequence (P50549 whole entry): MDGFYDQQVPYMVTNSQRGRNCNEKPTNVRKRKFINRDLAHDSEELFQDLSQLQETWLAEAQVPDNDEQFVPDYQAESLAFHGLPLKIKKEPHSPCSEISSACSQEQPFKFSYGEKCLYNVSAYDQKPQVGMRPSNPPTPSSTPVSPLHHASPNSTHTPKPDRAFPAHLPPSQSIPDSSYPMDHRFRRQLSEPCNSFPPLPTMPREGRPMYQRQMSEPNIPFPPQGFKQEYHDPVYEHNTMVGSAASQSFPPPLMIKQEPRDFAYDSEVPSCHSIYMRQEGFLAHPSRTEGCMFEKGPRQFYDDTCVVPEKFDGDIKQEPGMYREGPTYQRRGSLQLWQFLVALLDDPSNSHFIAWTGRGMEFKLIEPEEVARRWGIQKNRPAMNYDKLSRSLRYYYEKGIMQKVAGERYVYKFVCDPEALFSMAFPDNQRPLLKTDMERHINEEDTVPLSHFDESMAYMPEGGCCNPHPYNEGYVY

On to TTTGAC, for which the binding signal with FEV is 1.37 fold enrichment (6-mer frequency, TF over GST control); in the assay with ETV5, 1.5 fold enrichment (6-mer frequency, TF over GST control); with HSF1, 1.35 fold enrichment (6-mer frequency, TF over GST control); with SPIC, 1.3 fold enrichment (6-mer frequency, TF over GST control); in the assay with ELF4, 1.47 fold enrichment (6-mer frequency, TF over GST control); with ELK4, 1.41 fold enrichment (6-mer frequency, TF over GST control). For the same sequence, the binding signal with ETV2 is 1.5 fold enrichment (6-mer frequency, TF over GST control); in the assay with ELF3 it was 1.39 fold enrichment (6-mer frequency, TF over GST control); with CRX, 1.37 fold enrichment (6-mer frequency, TF over GST control); with ETV1, 1.42 fold enrichment (6-mer frequency, TF over GST control).

AGATTC: the binding signal with FEV is 1.13 fold enrichment (6-mer frequency, TF over GST control); with ETV5, 1.07 fold enrichment (6-mer frequency, TF over GST control); in the assay with HSF1 it was 2 fold enrichment (6-mer frequency, TF over GST control); with SPIC it was 1.24 fold enrichment (6-mer frequency, TF over GST control); with ELF4, 1.16 fold enrichment (6-mer frequency, TF over GST control); with ELK4, 1.18 fold enrichment (6-mer frequency, TF over GST control). Besides, the binding signal in the assay with ETV2 is 1.32 fold enrichment (6-mer frequency, TF over GST control); with ELF3 it was 1.11 fold enrichment (6-mer frequency, TF over GST control); in the assay with CRX, 1.41 fold enrichment (6-mer frequency, TF over GST control); in the assay with ETV1 it was 1.22 fold enrichment (6-mer frequency, TF over GST control).

For the sequence ATATCC, the binding signal with FEV was 5.87 fold enrichment (6-mer frequency, TF over GST control); in the assay with ETV5, 2.97 fold enrichment (6-mer frequency, TF over GST control); in the assay with HSF1, 1.31 fold enrichment (6-mer frequency, TF over GST control); with SPIC, 2.59 fold enrichment (6-mer frequency, TF over GST control); with ELF4, 2.27 fold enrichment (6-mer frequency, TF over GST control); in the assay with ELK4 it was 2.39 fold enrichment (6-mer frequency, TF over GST control). Also, the binding signal with ETV2 is 2.7 fold enrichment (6-mer frequency, TF over GST control); with ELF3 it was 2.77 fold enrichment (6-mer frequency, TF over GST control); with CRX, 1.58 fold enrichment (6-mer frequency, TF over GST control); with ETV1, 2.72 fold enrichment (6-mer frequency, TF over GST control).

Consider TTATAC, for which the binding signal in the assay with FEV is 1.35 fold enrichment (6-mer frequency, TF over GST control); in the assay with ETV5, 1.29 fold enrichment (6-mer frequency, TF over GST control); with HSF1, 1.79 fold enrichment (6-mer frequency, TF over GST control); in the assay with SPIC, 1.42 fold enrichment (6-mer frequency, TF over GST control); with ELF4, 1.49 fold enrichment (6-mer frequency, TF over GST control); with ELK4, 1.38 fold enrichment (6-mer frequency, TF over GST control). Also, the binding signal was 1.38 fold enrichment (6-mer frequency, TF over GST control) with ETV2; 1.43 fold enrichment (6-mer frequency, TF over GST control) in the assay with ELF3; 2.54 fold enrichment (6-mer frequency, TF over GST control) with CRX; 1.5 fold enrichment (6-mer frequency, TF over GST control) in the assay with ETV1.

As for TTTTCA, the binding signal with FEV was 1.17 fold enrichment (6-mer frequency, TF over GST control); with ETV5, 1.2 fold enrichment (6-mer frequency, TF over GST control); in the assay with HSF1, 1.14 fold enrichment (6-mer frequency, TF over GST control); with SPIC, 1.22 fold enrichment (6-mer frequency, TF over GST control); in the assay with ELF4, 1.27 fold enrichment (6-mer frequency, TF over GST control); with ELK4, 1.2 fold enrichment (6-mer frequency, TF over GST control). Further, the binding signal is 1.24 fold enrichment (6-mer frequency, TF over GST control) in the assay with ETV2; 1.31 fold enrichment (6-mer frequency, TF over GST control) with ELF3; 1.28 fold enrichment (6-mer frequency, TF over GST control) in the assay with CRX; 1.22 fold enrichment (6-mer frequency, TF over GST control) in the assay with ETV1.

On to ATCCAT, for which the binding signal is 1.24 fold enrichment (6-mer frequency, TF over GST control) in the assay with FEV; 1.17 fold enrichment (6-mer frequency, TF over GST control) in the assay with ETV5; 1.23 fold enrichment (6-mer frequency, TF over GST control) with HSF1; 1.16 fold enrichment (6-mer frequency, TF over GST control) in the assay with SPIC; 1.13 fold enrichment (6-mer frequency, TF over GST control) in the assay with ELF4; 1.14 fold enrichment (6-mer frequency, TF over GST control) with ELK4. In addition, the binding signal in the assay with ETV2 was 1.19 fold enrichment (6-mer frequency, TF over GST control); with ELF3, 1.32 fold enrichment (6-mer frequency, TF over GST control); with CRX, 1.55 fold enrichment (6-mer frequency, TF over GST control); in the assay with ETV1 it was 1.14 fold enrichment (6-mer frequency, TF over GST control).

Consider CCCGTT, for which the binding signal with FEV is 1.13 fold enrichment (6-mer frequency, TF over GST control); with ETV5, 1.21 fold enrichment (6-mer frequency, TF over GST control); in the assay with HSF1, 1.03 fold enrichment (6-mer frequency, TF over GST control); with SPIC it was 1.07 fold enrichment (6-mer frequency, TF over GST control); with ELF4 it was 1.15 fold enrichment (6-mer frequency, TF over GST control); in the assay with ELK4 it was 1.06 fold enrichment (6-mer frequency, TF over GST control). The binding signal with ETV2 is 1.18 fold enrichment (6-mer frequency, TF over GST control); with ELF3 it was 1.26 fold enrichment (6-mer frequency, TF over GST control); with CRX, 1.02 fold enrichment (6-mer frequency, TF over GST control); in the assay with ETV1, 1.03 fold enrichment (6-mer frequency, TF over GST control).
